According to the supplement of paper PMC8253809:
Values joined by “and” are separate entries in the source; they are usually repeats but may differ in a detail not shown here. Identical values can stand only once.

Tests used:
Assay in all cases: growth inhibition (% activity, log2 RLU normalised to DMSO / staurosporine); higher = more growth inhibition
Conditions in all cases: 33 µM
DIPGX29 = test system: DIPGX29 (H3.3 K27M diffuse intrinsic pontine glioma line)
Outline: (§1)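 On Geltrex-coated 384-well plates, pHGG cell lines and H9-derived neural stem cells were grown with approved drugs pinned in at a single final concentration of about 33 μM, in triplicate, for 7 days at 37 °C, 5% CO2. Per-plate normalisation of log2-transformed CellTiter-Glo luminescence to % activity between solvent and positive control wells followed. Each growth-inhibition value is the median over the replicates.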

DIPGX37 = test system: DIPGX37 (H3.3 K27M diffuse intrinsic pontine glioma line)
Outline: as §1

DIPGX7 = test system: DIPGX7 (H3.3 K27M diffuse intrinsic pontine glioma line)
Outline: as §1

DIPGX9 = test system: DIPGX9 (diffuse intrinsic pontine glioma line)
Outline: as §1

HGGX39 = test system: HGGX39 (paediatric high-grade glioma line)
Outline: as §1

HGGX6 = test system: HGGX6 (H3.3 G34R paediatric high-grade glioma line)
Outline: as §1

HNSC = test system: HNSC
Outline: as §1

SUDIPGIV = test system: SUDIPGIV (diffuse intrinsic pontine glioma line)
Outline: as §1

SUDIPGVI = test system: SUDIPGVI (diffuse intrinsic pontine glioma line)
Outline: as §1

SUDIPGXIII = test system: SUDIPGXIII (diffuse intrinsic pontine glioma line)
Outline: as §1

Molecule `CCCCCCCCCCC[C@@H](C[C@@H]1OC(=O)[C@H]1CCCCCC)OC(=O)[C@H](CC(C)C)NC=O` has a growth inhibition (DIPGX29) of -2.1%, a growth inhibition (DIPGX37) of -1.45% and a growth inhibition (DIPGX7) of -1.06%. The growth inhibition (DIPGX9) was -1.8%, the growth inhibition (HGGX39) was -0.97% and the growth inhibition (HGGX6) was 0.864%. It also gave a growth inhibition (HNSC) of -6.06%, a growth inhibition (SUDIPGIV) of -1.86% and a growth inhibition (SUDIPGVI) of -3.34%. The growth inhibition (SUDIPGXIII) was 0.12%.
`C[C@H]1NC(=O)NC1=O` gave a growth inhibition (DIPGX29) of -0.365%, a growth inhibition (DIPGX37) of 0.903% and a growth inhibition (DIPGX7) of -1.69%. For the same molecule, the growth inhibition (DIPGX9) was -0.744%, the growth inhibition (HGGX39) was -0.268% and the growth inhibition (HGGX6) was 0.316%. For the same molecule, the growth inhibition (HNSC) was -0.248%, the growth inhibition (SUDIPGIV) was -0.465% and the growth inhibition (SUDIPGVI) was 1.41%. It also gave a growth inhibition (SUDIPGXIII) of 0.834%.
`CCc1ccc(CCOc2ccc(CC3SC(=O)NC3=O)cc2)nc1` (stereo not given) was tested, and the growth inhibition (DIPGX29) was -2.15% and 0.83%, the growth inhibition (DIPGX37) was -2.01% and 4.22% and the growth inhibition (DIPGX7) was -1.47% and 2.56%. For the same molecule, the growth inhibition (DIPGX9) was -0.422% and 2.5%, the growth inhibition (HGGX39) was -0.303% and 4.55% and the growth inhibition (HGGX6) was 0.514% and 3.43%. For the same molecule, the growth inhibition (HNSC) was -3.49% and 4.18%, the growth inhibition (SUDIPGIV) was -1.64% and 1.36% and the growth inhibition (SUDIPGVI) was -1.48% and 2.8%. The growth inhibition (SUDIPGXIII) was -2.58% and 1.07%.
`C[C@H](CS)C(=O)N1CCC[C@H]1C(=O)O` gave a growth inhibition (DIPGX29) of 0.445%, a growth inhibition (DIPGX37) of -0.171% and a growth inhibition (DIPGX7) of 1.27%. The growth inhibition (DIPGX9) was 1.57%, the growth inhibition (HGGX39) was 1.84% and the growth inhibition (HGGX6) was -1.72%. It also gave a growth inhibition (HNSC) of 2.42%, a growth inhibition (SUDIPGIV) of -0.14% and a growth inhibition (SUDIPGVI) of -0.111%. It also gave a growth inhibition (SUDIPGXIII) of -0.989%.
`C[C@]12CCC(=O)C=C1CC[C@@H]1[C@@H]2[C@@H](O)C[C@@]2(C)[C@H]1CC[C@]2(O)C(=O)CO` showed a growth inhibition (DIPGX29) of 1.76%, a growth inhibition (DIPGX37) of 3.35% and a growth inhibition (DIPGX7) of 0.297%. It also gave a growth inhibition (DIPGX9) of 4.32%, a growth inhibition (HGGX39) of 3.81% and a growth inhibition (HGGX6) of 2.56%. It also gave a growth inhibition (HNSC) of -1.17%, a growth inhibition (SUDIPGIV) of -0.15% and a growth inhibition (SUDIPGVI) of 3.46%. The growth inhibition (SUDIPGXIII) was 0.475%.
`NC(=O)C(c1ccccc1)(c1ccccc1)[C@@H]1CCN(CCc2ccc3c(c2)CCO3)C1` gave a growth inhibition (DIPGX29) of 2.96%, a growth inhibition (DIPGX37) of 2.86% and a growth inhibition (DIPGX7) of 0.954%. For the same molecule, the growth inhibition (DIPGX9) was 1.04%, the growth inhibition (HGGX39) was 4.33% and the growth inhibition (HGGX6) was 2.82%. It also gave a growth inhibition (HNSC) of 1.33%, a growth inhibition (SUDIPGIV) of 0.535% and a growth inhibition (SUDIPGVI) of 2.52%. For the same molecule, the growth inhibition (SUDIPGXIII) was 0.646%.
With `CCC[C@@H]1C[C@@H](C(=O)N[C@@H]([C@H]2O[C@H](SC)[C@H](OP(=O)(O)O)[C@@H](O)[C@H]2O)[C@H](C)Cl)N(C)C1` the growth inhibition (DIPGX29) was -4.37%, the growth inhibition (DIPGX37) was -1.53% and the growth inhibition (DIPGX7) was -1.72%. The growth inhibition (DIPGX9) was -1.01%, the growth inhibition (HGGX39) was -2.23% and the growth inhibition (HGGX6) was -2.46%. The growth inhibition (HNSC) was 3.42%, the growth inhibition (SUDIPGIV) was -1.74% and the growth inhibition (SUDIPGVI) was -2.75%. For the same molecule, the growth inhibition (SUDIPGXIII) was 0.327%.
`CCN1CC(CCN2CCOCC2)C(c2ccccc2)(c2ccccc2)C1=O` (stereo not given) gave a growth inhibition (DIPGX29) of 3.26%, a growth inhibition (DIPGX37) of 4.12% and a growth inhibition (DIPGX7) of 3.42%. For the same molecule, the growth inhibition (DIPGX9) was 1.56%, the growth inhibition (HGGX39) was 3.54% and the growth inhibition (HGGX6) was 3.39%. The growth inhibition (HNSC) was 6.96%, the growth inhibition (SUDIPGIV) was 3.42% and the growth inhibition (SUDIPGVI) was 2.27%. For the same molecule, the growth inhibition (SUDIPGXIII) was -0.683%.
For `CO[C@H]1/C=C/O[C@@]2(C)Oc3c(C)c(O)c4c(O)c(c(/C=N/N5CCN(C)CC5)c(O)c4c3C2=O)NC(=O)/C(C)=C\C=C\[C@H](C)[C@H](O)[C@@H](C)[C@@H](O)[C@@H](C)[C@H](OC(C)=O)[C@@H]1C`, the growth inhibition (DIPGX29) was -0.241%, the growth inhibition (DIPGX37) was -0.311% and the growth inhibition (DIPGX7) was -0.321%. The growth inhibition (DIPGX9) was -1.43%, the growth inhibition (HGGX39) was 0.825% and the growth inhibition (HGGX6) was 3.31%. The growth inhibition (HNSC) was -3.9%, the growth inhibition (SUDIPGIV) was -0.0069% and the growth inhibition (SUDIPGVI) was -1.69%. For the same molecule, the growth inhibition (SUDIPGXIII) was 1.7%.
`C[C@]12CC[C@@H]3c4ccc(O)cc4CC[C@H]3[C@@H]1C[C@@H](O)[C@@H]2O` gave a growth inhibition (DIPGX29) of -2.64%, a growth inhibition (DIPGX37) of -2.04% and a growth inhibition (DIPGX7) of -1.85%. For the same molecule, the growth inhibition (DIPGX9) was -3.27%, the growth inhibition (HGGX39) was -3.05% and the growth inhibition (HGGX6) was -3.15%. It also gave a growth inhibition (HNSC) of 1.55%, a growth inhibition (SUDIPGIV) of -0.339% and a growth inhibition (SUDIPGVI) of -10.4%. For the same molecule, the growth inhibition (SUDIPGXIII) was 1.55%.
